Biological target: Interleukin-8 (IL8, CXCL8), C-terminal His-tagged (Homo sapiens, UniProt P10145 SEQ:1-72)
Assay: competition; competition TR-FRET; L1 A to U, described as complete loss
Details: tags: C-terminal 6xHis (Sino Biological); ssRNA; 2'-F G, 2'-OMe A/C/U, 5' C6NH2, 3' idT
Experimental: To better understand the sequence requirements and to confirm the stem structures of members of the Aptamer 3 family as determined from sequence covariation analysis from both the primary and secondary (degenerate) selections, a series of variants which included mutations and deletions to the predicted stems were synthesized and screened (Table 24). Activity of each of these variants were tested using a time resolved competition TR-FRET assay in which the labeled parent Aptamer 3 was competed with increasing concentrations of unlabeled variants for binding to IL8 (FIG. 14). Briefly, 2-fold dilutions of thermally equilibrated aptamers were made in TR-FRET Buffer (50 mM MOPS, pH 7.4, 125 mM NaCl, 5 mM KCl, 50 μM CHAPS, 0.1 mg/mL BSA, 1 mM CaCl₂, and 1 mM MgCl₂). 5 μL of aptamer or control solution was added to 5 μl mix of 10 nM C-terminal His-tagged-IL8, 60 nM ALEXA FLUOR® 647-labeled Aptamer, and 5 nM anti-His-Eu (Perkin Elmer) in a black wall low volume 384 well plate (Greiner). […] The plate was read on a Biotek CYTATION™ 5 plate reader. […]
To confirm the importance of this residue, molecules were made and tested in which either loop L1 was deleted entirely (Aptamer 40) or was mutated to 5′-U-3′(Aptamer 41). In both cases, there was a complete loss of activity (>10-fold) as determined by competition TR-FRET assay (Table 25 and FIG. 15).

Question: GAUGUCGGUAGAUUACGGGUAGAGUGACCGCAUC was tested. Which binding signal did it give?
Answer: Its binding signal is greater than 10 fold worse than Aptamer 3.

From patent publication US20210230599, “STEM-LOOP COMPOSITIONS AND METHODS FOR INHIBITING INTERLEUKIN-8” (VITRISA THERAPEUTICS, INC., published 2021)
